Results taken from PubChem BioAssay (NCATS).
Records with an inconclusive call do not appear. The source made the active and inactive calls. The call rests on the fitted dose curve; in most records, active means well fitted curve in the direction sought with a large enough effect; inconclusive means small, poorly fitted or top-dose-only effect, or another doubt; inactive means no such curve, though single readings can be large; an effect the other way counts as inactive or inconclusive.

Legend:
[1] = Quantitative High-Throughput drug screen in 47 multiple myeloma cell lines against the NCATS MIPE library collection: KHM11_PLB cell viability assay (AID 1918962); settings: KHM11 myeloma cell viability, CellTiter-Glo ATP luminescence, 48 h; series mostly up to 45.8 µM; further: nearly all actives have a fitted effect of over 35% in size
Procedure, shortened: (§1)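 CellTiter-Glo luminescence (ATP) after 48 h compound exposure, 37C/5% CO2; 500 cells/well; MIPE 4.0 approved/investigational drugs pinned in; DMSO = 100%, media only = 0% viability.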

[2] = Quantitative High-Throughput drug screen in 47 multiple myeloma cell lines against the NCATS MIPE library collection: JIM3_ECACC cell viability assay (AID 1918963; further: nearly all actives have a fitted effect of over 35% in size); settings: JIM3 myeloma viability, CellTiter-Glo ATP, 48 h; series mostly up to 45.8 µM
Procedure, shortened: as §1

[3] = Quantitative High-Throughput drug screen in 47 multiple myeloma cell lines against the NCATS MIPE library collection: INA6_PLB cell viability assay (AID 1918965; further: nearly all actives have a fitted effect of over 55% in size); settings: INA6 myeloma viability, CellTiter-Glo ATP luminescence, 48 h; series mostly up to 45.8 µM
Procedure, shortened: (§2)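 Myeloma cells (500 per well) were exposed to MIPE 4.0 compounds by pin transfer and incubated 48 hours at 37C, 5% CO2. Viability was read as ATP by CellTiter-Glo luminescence, normalised to DMSO (100%) and media-only (0%) wells.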

[4] = Quantitative High-Throughput drug screen in 47 multiple myeloma cell lines against the NCATS MIPE library collection: JJN3_DSMZ cell viability assay (AID 1918966; further: nearly all actives have a fitted effect of over 50% in size); settings: JJN3 myeloma cells viability, CellTiter-Glo ATP, 48 h; series mostly up to 45.8 µM
Procedure, shortened: (§3)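 Approved and investigational drugs from MIPE 4.0 were added by pin tool to 500 cells per well. After 48 hours at 37C, ATP-based CellTiter-Glo luminescence indicated remaining viability.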

[5] = Quantitative High-Throughput drug screen in 47 multiple myeloma cell lines against the NCATS MIPE library collection: H1112_PLB cell viability assay (AID 1918967; further: nearly all actives have a fitted effect of over 30% in size); settings: H1112 myeloma cells viability, ATP luminescence, 48 h; series mostly up to 45.8 µM
Procedure, shortened: as §3

[6] = Quantitative High-Throughput drug screen in 47 multiple myeloma cell lines against the NCATS MIPE library collection: Karpas25_ECACC cell viability assay (AID 1918968; further: nearly all actives have a fitted effect of over 35% in size); settings: Karpas25 myeloma viability, CellTiter-Glo ATP, 48 h; series mostly up to 45.8 µM
Procedure, shortened: as §3

[7] = Quantitative High-Throughput drug screen in 47 multiple myeloma cell lines against the NCATS MIPE library collection: KMS27_JCRB cell viability assay (AID 1918970); settings: KMS27 myeloma cells, CellTiter-Glo ATP viability, 48 h; series mostly up to 45.8 µM; further: nearly all actives have a fitted effect of over 30% in size
Procedure, shortened: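 ATP-based viability (CellTiter-Glo luminescence) is measured in cells treated 48 h with approved and investigational drugs at 37 °C. Controls are DMSO-only wells for full viability and media-only wells for none.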

[8] = Quantitative High-Throughput drug screen in 47 multiple myeloma cell lines against the NCATS MIPE library collection: KMS12PE_JCRB cell viability assay (AID 1918972); settings: KMS12PE myeloma viability, CellTiter-Glo ATP, 48 h; series mostly up to 45.8 µM; further: nearly all actives have a fitted effect of over 30% in size
Procedure, shortened: as §2

[9] = Quantitative High-Throughput drug screen in 47 multiple myeloma cell lines against the NCATS MIPE library collection: KMS20_JCRB cell viability assay (AID 1918973); settings: CellTiter-Glo ATP, 48 h; series mostly up to 45.8 µM; further: nearly all actives have a fitted effect of over 45% in size
Procedure, shortened: as §3

[10] = Quantitative High-Throughput drug screen in 47 multiple myeloma cell lines against the NCATS MIPE library collection: KMS26_JCRB cell viability assay (AID 1918975); settings: KMS26 myeloma cells viability, CellTiter-Glo ATP, 48 h; series mostly up to 45.8 µM; further: nearly all actives have a fitted effect of over 45% in size
Procedure, shortened: (§4)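 We plated 500 myeloma cells per well, pinned in MIPE 4.0 compounds, and incubated for 48 hours at 37C. ATP was then quantified with CellTiter-Glo, with DMSO and media-only wells defining 100% and 0%.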

[11] = Quantitative High-Throughput drug screen in 47 multiple myeloma cell lines against the NCATS MIPE library collection: NCIH929_DSMZ cell viability assay (AID 1918978); settings: NCI-H929 myeloma viability, CellTiter-Glo ATP, 48 h; series mostly up to 45.8 µM; further: nearly all actives have a fitted effect of over 35% in size
Procedure, shortened: (§5)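 Myeloma cells (500/well) treated with MIPE 4.0 compounds for 48 h at 37 °C, 5% CO2. Viability read as ATP via CellTiter-Glo luminescence after 5 min at RT; DMSO-only wells = 100%, media-only = 0% viability.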

[12] = Quantitative High-Throughput drug screen in 47 multiple myeloma cell lines against the NCATS MIPE library collection: OCIMY1_PLB cell viability assay (AID 1918979); settings: OCI-MY1 myeloma viability, CellTiter-Glo ATP, 48 h; series mostly up to 45.8 µM; further: nearly all actives have a fitted effect of over 35% in size
Procedure, shortened: as §5

[13] = Quantitative High-Throughput drug screen in 47 multiple myeloma cell lines against the NCATS MIPE library collection: MM1S_ATCC cell viability assay (AID 1918980); settings: MM1S myeloma viability, CellTiter-Glo ATP luminescence, 48 h; series mostly up to 45.8 µM; further: nearly all actives have a fitted effect of over 45% in size
Procedure, shortened: as §5

[14] = Quantitative High-Throughput drug screen in 47 multiple myeloma cell lines against the NCATS MIPE library collection: MM1R_ATCC cell viability assay (AID 1918981); settings: MM1R multiple myeloma cells, CellTiter-Glo viability, 48 h; series mostly up to 45.8 µM; further: nearly all actives have a fitted effect of over 35% in size
Procedure, shortened: as §5

[15] = Quantitative High-Throughput drug screen in 47 multiple myeloma cell lines against the NCATS MIPE library collection: KMS12BM_JCRB cell viability assay (AID 1918971); settings: KMS12BM myeloma viability, CellTiter-Glo ATP, 48 h; series mostly up to 45.8 µM; further: nearly all actives have a fitted effect of over 35% in size
Procedure, shortened: as §4

[16] = Quantitative High-Throughput drug screen in 47 multiple myeloma cell lines against the NCATS MIPE library collection: KMS21BM_JCRB cell viability assay (AID 1918974); settings: ATP luminescence, 48 h; viability: at 45.8 µM (top of the series) unless noted
Procedure, shortened: as §3

[17] = Quantitative High-Throughput drug screen in 47 multiple myeloma cell lines against the NCATS MIPE library collection: JIM1_ECACC cell viability assay (AID 1918964); settings: JIM1 myeloma viability, CellTiter-Glo ATP luminescence, 48 h; series mostly up to 45.8 µM
Procedure, shortened: as §3

[18] = Quantitative High-Throughput drug screen in 47 multiple myeloma cell lines against the NCATS MIPE library collection: MOLP8_DSMZ cell viability assay (AID 1918977); settings: MOLP8 myeloma viability, CellTiter-Glo ATP luminescence, 48 h; series mostly up to 45.8 µM; further: nearly all actives have a fitted effect of over 45% in size
Procedure, shortened: as §5

[19] = Quantitative High-Throughput drug screen in 47 multiple myeloma cell lines against the NCATS MIPE library collection: LP1_DSMZ cell viability assay (AID 1918982); settings: LP1 myeloma viability, CellTiter-Glo ATP luminescence, 48 h; series mostly up to 45.8 µM; further: nearly all actives have a fitted effect of over 35% in size
Procedure, shortened: as §5

[20] = Quantitative High-Throughput drug screen in 47 multiple myeloma cell lines against the NCATS MIPE library collection: MMM1_PLB cell viability assay (AID 1918976); settings: MMM1 myeloma cells viability, CellTiter-Glo, 48 h; series mostly up to 45.8 µM; further: nearly all actives have a fitted effect of over 35% in size
Procedure, shortened: as §5

Measured: Potency
Potency means the concentration at half of the fitted maximal effect.

C=CC(=O)Nc1cccc(Oc2nc(Nc3ccc(N4CCN(C)CC4)cc3)ncc2Cl)c1
active: [1] 16600 nM | [2] 5900 nM | [3] 2960 nM | [4] 18700 nM | [5] 5900 nM | [6] 3720 nM | [7] 4690 nM | [8] 1870 nM | [9] 1870 nM | [10] 26400 nM | [11] 3720 nM | [12] 16600 nM | [13] 18700 nM | [14] 14800 nM

O=C(O)C1(Cc2cccc(Nc3nccs3)n2)CCC(Oc2cccc(Cl)c2F)CC1 (stereo not drawn)
active: [1] 264 nM | [2] 935 nM | [3] 235 nM | [15] 1320 nM | [16] 23.5 nM | [13] 332 nM | [14] 469 nM
inactive: [4] | [5] | [11] | [12]

Clc1cccc(-c2nnnn2Cc2cccnc2)c1Cl
active: [6] 16600 nM
inactive: [1] | [2] | [17] | [8] | [9] | [10] | [18] | [12] | [14] | [19]

Nc1nc(Nc2ccc(S(N)(=O)=O)cc2)nn1C(=O)c1c(F)cccc1F
active: [1] 2960 nM | [2] 7430 nM | [3] 1480 nM | [4] 5260 nM | [5] 8330 nM | [6] 6620 nM | [7] 4180 nM | [15] 5900 nM | [8] 6620 nM | [9] 4180 nM | [10] 7430 nM | [20] 10500 nM | [11] 4180 nM | [12] 13200 nM | [13] 7430 nM | [14] 6620 nM | [19] 8330 nM

CCOc1ccccc1OCCNC(C)Cc1ccc(OC)c(S(N)(=O)=O)c1 (stereo not drawn)
not listed: [3] | [5] | [6] | [15] | [16] | [19] | [20]
inactive: all other assays above

COc1cc(=C2C=c3ccccc3=N2)[nH]c1=Cc1[nH]c(C)cc1C
active: [1] 418 nM | [2] 2350 nM | [3] 1180 nM | [4] 1870 nM | [5] 5900 nM | [6] 743 nM | [7] 16600 nM | [15] 1660 nM | [8] 20900 nM | [9] 7430 nM | [10] 2350 nM | [20] 2090 nM | [18] 469 nM | [11] 5260 nM | [12] 3720 nM | [14] 1050 nM | [19] 743 nM

O=C(Cc1ccc(-c2ccc(OCCN3CCOCC3)cc2)cn1)NCc1ccccc1
active: [1] 469 nM | [2] 16.6 nM | [17] 7.4 nM | [4] 132 nM | [5] 18.7 nM | [6] 41.8 nM | [15] 37.2 nM | [8] 14.8 nM | [10] 83.3 nM | [20] 14800 nM | [18] 83.3 nM | [11] 93.5 nM | [13] 132 nM | [14] 187 nM | [19] 41.8 nM

CC1(C)O[C@@H]2C[C@@H]3[C@H]4C[C@@H](F)C5=CC(=O)C=C[C@]5(C)[C@@]4(F)[C@@H](O)C[C@]3(C)[C@]2(C(=O)CO)O1
inactive: [1] | [2] | [3] | [4] | [15] | [11] | [12] | [14]
active: [6] 7.4 nM | [20] 10.5 nM | [13] 11.8 nM

C=CC(=O)Nc1cc2c(Nc3ccc(F)c(Cl)c3)ncnc2cc1C#CC(C)(C)N1CCN(C)CC1
active: [1] 2090 nM | [2] 1660 nM | [17] 1050 nM | [5] 1870 nM | [6] 526 nM | [7] 833 nM | [8] 833 nM | [9] 296 nM | [16] 332 nM | [10] 1660 nM | [18] 1050 nM | [12] 4690 nM | [14] 1320 nM | [19] 9350 nM

COc1cc2c(Oc3ccc(NC(=O)C4(C(=O)Nc5ccc(F)cc5)CC4)cc3F)ccnc2cc1OCCCN1CCOCC1
active: [1] 7430 nM | [2] 11800 nM | [17] 1660 nM | [4] 16600 nM | [5] 16600 nM | [6] 935 nM | [7] 9350 nM | [8] 3720 nM | [9] 1870 nM | [10] 16600 nM | [20] 18700 nM | [12] 14800 nM | [13] 16600 nM | [14] 4180 nM | [19] 16600 nM
